The panel holds about 79,000 compounds, 15% with a hit somewhere; the sample as a whole holds those more often. Values without a mark were called inactive. Active and inactive are the calls of the source. Cut-off read from the data, not from the text of the source: active = growth inhibition above about 70%; inactive = the rest.
Tests used:
[1] = NCI Yeast Anticancer Drug Screen. Data for the rad50 strain (AID 155);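 note: 0% = growth of vehicle-only cultures of the same strain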; settings: S. cerevisiae rad50 strain growth inhibition, hits give high values
In short: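 Inhibition values express reduced yeast growth in compound-treated cultures relative to vehicle-treated controls.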

[2] = NCI Yeast Anticancer Drug Screen. Data for the mec2-1 strain (AID 157); settings: S. cerevisiae mec2-1 strain, hits give high values
In short: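 Readout is yeast growth inhibition, normalised to vehicle-treated controls, in the mec2-1 strain exposed to compound.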

[3] = NCI Yeast Anticancer Drug Screen. Data for the sgs1 mgt1 strain (AID 161);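 note: 0% = growth of cultures given vehicle only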; settings: S. cerevisiae sgs1 mgt1 strain, hits give high values
In short: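 This yeast growth screen uses a strain with defined DNA-repair lesions; compound-treated growth is compared with vehicle-treated growth.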

[4] = NCI Yeast Anticancer Drug Screen. Data for the cln2 rad14 strain (AID 165);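 note: 0% = growth equal to vehicle treated cultures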; settings: S. cerevisiae cln2 rad14 strain, hits give high values
In short: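 Relative to vehicle controls, growth inhibition of compound-treated cln2 rad14 yeast was recorded.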

[5] = NCI Yeast Anticancer Drug Screen. Data for the bub3 strain (AID 167); settings: S. cerevisiae bub3 mutant strain, hits give high values
In short: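 Steps: expose the mutant yeast strain to compound; grow alongside vehicle-treated cultures; measure growth; express inhibition against the vehicle cultures.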

[6] = NCI Yeast Anticancer Drug Screen. Data for the mlh1 rad18 strain (AID 175); settings: S. cerevisiae mlh1 rad18 strain growth inhibition, hits give high values
In short: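 Test agents were incubated with a yeast strain of defined genotype (DNA damage repair defect). Inhibition of growth was derived by comparison with vehicle-exposed cultures.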

[7] = at 5.0 µM (retest, dose inferred, filed as 0.5)
[8] = at 50.0 µM (retest, dose inferred, filed as 5.0)

SMILES | growth inhibition [1, 7] | growth inhibition [1, 8] | growth inhibition ([1]; at 50.0 µM) | growth inhibition [2, 7] | growth inhibition [2, 8] | growth inhibition ([2]; at 50.0 µM) | growth inhibition [3, 7] | growth inhibition [3, 8] | growth inhibition ([3]; at 50.0 µM) | growth inhibition [4, 7] | growth inhibition [4, 8] | growth inhibition ([4]; at 50.0 µM) | growth inhibition [5, 7] | growth inhibition [5, 8] | growth inhibition ([5]; at 50.0 µM) | growth inhibition [6, 7] | growth inhibition [6, 8] | growth inhibition ([6]; at 50.0 µM)
CCOc1ccccc1-c1nc2c(s1)C(=O)c1ccccc1C2=O | 87% (active) | 98% (active) | 90% (active) | 100% (active) | 99% (active) | 91.4% (active) | 85% (active) | 98% (active) | 92% (active) | 52% | 98% (active) | 89.9% (active) | 98% (active) | 98% (active) | 92.3% (active) | 94% (active) | 98% (active) | 91.8% (active)
Cc1cc(Cl)c2c(c1)C(=N/O)/C(=C\c1ccco1)O2 | 100% (active) | 99% (active) | 88% (active) | 100% (active) | 99% (active) | 90.3% (active) | 96% (active) | 99% (active) | 83.5% (active) | 77% (active) | 99% (active) | 88% (active) | 100% (active) | 99% (active) | 89% (active) | 99% (active) | 99% (active) | 85.2% (active)
N#Cc1ccc([N+](=O)[O-])o1 | 11% | 97% (active) | 96.2% (active) | 1% | 98% (active) | 99% (active) | 9% | 93% (active) | 96.2% (active) | 8% | 59% | 62.8% | 7% | 92% (active) | 97.7% (active) | 15% | 99% (active) | 97.9% (active)
CCOc1ccccc1N1C(=O)C=CC1=O | 57% | 67% | 92% (active) | 60% | 75% (active) | 93.6% (active) | 99% (active) | 100% (active) | 93.8% (active) | 99% (active) | 100% (active) | 90.5% (active) | 100% (active) | 100% (active) | 92.3% (active) | 42% | 58% | 92.5% (active)
CC1N=C(Cc2ccccc2)SC1C (configuration not stated) | -2% | 81% (active) | 74.5% (active) | -5% | 85% (active) | 86.1% (active) | 0% | 87% (active) | 86.8% (active) | -9% | 85% (active) | 88% (active) | 0% | 83% (active) | 88.3% (active) | -1% | 84% (active) | 85.8% (active)
O=C1OC(c2ccccc2)CC1Cc1ccccc1 (configuration not stated) | -10% | -15% | 1.7% | -32% | 3% | -0.25% | -2% | 8% | -12.9% | 9% | -5% | -6.55% | -2% | 6% | 29.1% | -17% | -21% | -33.8%
N#Cc1c(Cl)nc2ccccc2c1N=[N+]=[N-] | -1% | 12% | 50.6% | -19% | -9% | 63.3% | -14% | 18% | 56.2% | 6% | 8% | 50.5% | -8% | -15% | 14.8% | -18% | 8% | 58.2%
COc1ccc(C(C#N)=C2C=CC(=NOC(=O)Nc3ccccc3)C=C2)cc1 | 41% | 82% (active) | 88.4% (active) | 28% | 92% (active) | 93.1% (active) | 68% | 96% (active) | 94.8% (active) | 4% | 91% (active) | -1.4% | 12% | 37% | 69.1% | 33% | 91% (active) | 96.3% (active)
Clc1ccc2nc3c(c(N4CCOCC4)c2c1)CCCC3 | 94% (active) | 97% (active) | 99% (active) | 92% (active) | 99% (active) | 99.3% (active) | 94% (active) | 98% (active) | 99.2% (active) | 80% (active) | 99% (active) | 98.9% (active) | 53% | 98% (active) | 99.5% (active) | 96% (active) | 98% (active) | 99.2% (active)

Source: PubChem BioAssay (NCI)
